Source: PubChem BioAssay AID1159580 (chemical genetic matrix, 2015)
Where “and” joins values, the source holds several entries; their conditions need not be identical. Equal values may be shown once. The whole screen tested about 5,500 compounds, of which about 2,000 (36%) were called active. About 18% were inconclusive and are not listed. Rule as the data show it: active = normalized growth mostly below about 0.91 (no sharp cut-off); inconclusive = no clear call, values can overlap the other calls; inactive = mostly above about 0.92. The list shows a part of the results.

Experiment: chemical genetic growth profiling, strain panel (AID 1159580);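 also: tested at 20 µM; growth read once vehicle control cultures reached saturation at 30 °C; 1 = growth at the plate median or of vehicle wells; lower values mean less growth of the strain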
Conditions: growth OD

Measured: normalized growth

O=C(O)c1cc(=O)c2ccc(Cl)cc2[nH]1
inactive: S. cerevisiae deletion strains, locus YJR043C, strain POL32, hits give low values 1.03 | S. cerevisiae deletion strains, locus YJR075W, strain HOC1, hits give low values 1.02 and 1 | S. cerevisiae deletion strains, locus YKL009W, strain mrt4, hits give low values 0.99 | S. cerevisiae deletion strains, locus YKL068W, hits give low values 0.995 | S. cerevisiae deletion strains, locus YKL085W, strain MDH1 (second series), hits give low values 0.982 | S. cerevisiae deletion strains, locus YKL085W, strain MDH1, hits give low values 0.982 | S. cerevisiae deletion strains, locus YKL160W, strain elf1, hits give low values 1.05 | S. cerevisiae deletion strains, locus YKL190W, strain CNB1, hits give low values 1.01 | S. cerevisiae deletion strains, locus YKR001C, strain vps1, hits give low values 0.998 | S. cerevisiae deletion strains, locus YKR026C, strain gcn3, hits give low values 1.01 | S. cerevisiae deletion strains, locus YKR091W, strain srl3, hits give low values 1.01 | S. cerevisiae deletion strains, locus YLL001W, strain dnm1, hits give low values 1.02 | S. cerevisiae deletion strains, locus YLL026W, hits give low values 1.02 | S. cerevisiae deletion strains, locus YLL041C, strain sdh2, hits give low values 1.03 | S. cerevisiae deletion strains, locus YLR027C, strain aat2, hits give low values 1.03 | S. cerevisiae deletion strains, locus YLR039C, strain RIC1, hits give low values 1.02 | S. cerevisiae deletion strains, locus YLR058C, strain SHM2, hits give low values 1.02 | S. cerevisiae deletion strains, locus YLR102C, strain apc9, hits give low values 0.986 | S. cerevisiae deletion strains, locus YLR221C, strain rsa3, hits give low values 0.988 | S. cerevisiae deletion strains, locus YLR258W, strain gsy2, hits give low values 1.03 | S. cerevisiae deletion strains, locus YLR262C, strain YPT6 (second series), hits give low values 1 | S. cerevisiae deletion strains, locus YLR262C, strain YPT6, hits give low values 1.05 | S. cerevisiae deletion strains, locus YLR268W, strain sec22, hits give low values 0.986 | S. cerevisiae deletion strains, locus YLR320W, strain mms22, hits give low values 1.01 | S. cerevisiae deletion strains, locus YLR330W, strain CHS5, hits give low values 1.01 | S. cerevisiae deletion strains, locus YLR342W, strain FKS1 (second series), hits give low values 0.957 | S. cerevisiae deletion strains, locus YLR342W, strain FKS1, hits give low values 1.02 | S. cerevisiae deletion strains, locus YLR357W, strain rsc2, hits give low values 1.02 | S. cerevisiae deletion strains, locus YLR370C, strain arc18, hits give low values 1.02 | S. cerevisiae deletion strains, locus YLR371W, strain rom2, hits give low values 0.984 | S. cerevisiae deletion strains, locus YLR384C, strain iki3, hits give low values 1.01 | S. cerevisiae deletion strains, locus YLR418C, strain cdc73, hits give low values 0.974 | S. cerevisiae deletion strains, locus YML016C, strain PPZ1, hits give low values 1.02 | S. cerevisiae deletion strains, locus YML032C, strain rad52, hits give low values 0.996 | S. cerevisiae deletion strains, locus YML120C, strain ndi1, hits give low values 1.01 | S. cerevisiae deletion strains, locus YML124C, strain tub3, hits give low values 0.998 | S. cerevisiae deletion strains, locus YMR058W, strain fet3, hits give low values 1.01 | S. cerevisiae deletion strains, locus YMR078C, strain ctf18, hits give low values 0.987 | S. cerevisiae deletion strains, locus YMR125W, strain sto1, hits give low values 1.01 | S. cerevisiae deletion strains, locus YMR129W, hits give low values 1.01 | S. cerevisiae deletion strains, locus YMR205C, strain PFK2, hits give low values 1.03 | S. cerevisiae deletion strains, locus YMR223W, strain ubp8, hits give low values 0.968 | S. cerevisiae deletion strains, locus YMR231W, strain pep5, hits give low values 1.01 | S. cerevisiae deletion strains, locus YMR263W, strain SAP30, hits give low values 1.03 | S. cerevisiae deletion strains, locus YMR307W, strain GAS1, hits give low values 0.978 | S. cerevisiae deletion strains, locus YNL067W, strain RPL9B, hits give low values 1.03 | S. cerevisiae deletion strains, locus YNL071W, strain lat1, hits give low values 1.01 | S. cerevisiae deletion strains, locus YNL128W, strain TEP1, hits give low values 1.03 | S. cerevisiae deletion strains, locus YNL153C, strain GIM3, hits give low values 1.04 | S. cerevisiae deletion strains, locus YNL175C, strain NOP13, hits give low values 1.01 | S. cerevisiae deletion strains, locus YNL197C, strain WHI3, hits give low values 1.02 | S. cerevisiae deletion strains, locus YNL209W, strain ssb2, hits give low values 1.01 | S. cerevisiae deletion strains, locus YNL224C, strain SQS1, hits give low values 1 | S. cerevisiae deletion strains, locus YNL233W, strain BNI4, hits give low values 1.03 | S. cerevisiae deletion strains, locus YNL248C, strain rpa49, hits give low values 1.08 | S. cerevisiae deletion strains, locus YNL250W, strain rad50, hits give low values 0.982 | S. cerevisiae deletion strains, locus YNL271C, strain bni1, hits give low values 0.992 | S. cerevisiae deletion strains, locus YNL298W, strain CLA4, hits give low values 0.999 | S. cerevisiae deletion strains, locus YNL307C, strain MCK1, hits give low values 0.988 | S. cerevisiae deletion strains, locus YNL322C, strain KRE1 (second series), hits give low values 1.06 | S. cerevisiae deletion strains, locus YNL322C, strain KRE1, hits give low values 1.01 and 1.02 | S. cerevisiae deletion strains, locus YNR049C, strain mso1, hits give low values 1 | S. cerevisiae deletion strains, locus YNR052C, strain pop2, hits give low values 0.99 | S. cerevisiae deletion strains, locus YOL006C, strain TOP1, hits give low values 1.11 | S. cerevisiae deletion strains, locus YOL012C, strain htz1 1.2 | S. cerevisiae deletion strains, locus YOL147C, strain pex11, hits give low values 0.994 | S. cerevisiae deletion strains, locus YOR001W, strain rrp6, hits give low values 0.96 | S. cerevisiae deletion strains, locus YOR061W, strain CKA2, hits give low values 1.01 | S. cerevisiae deletion strains, locus YOR069W, strain VPS5, hits give low values 1.01 | S. cerevisiae deletion strains, locus YOR070C, strain gyp1, hits give low values 1.01 | S. cerevisiae deletion strains, locus YOR080W, strain dia2, hits give low values 1 | S. cerevisiae deletion strains, locus YOR083W, strain WHI5 (second series), hits give low values 0.989 | S. cerevisiae deletion strains, locus YOR083W, strain WHI5, hits give low values 1.05 | S. cerevisiae deletion strains, locus YOR106W, strain vam3, hits give low values 1.05 | S. cerevisiae deletion strains, locus YOR136W, strain idh2, hits give low values 0.987 | S. cerevisiae deletion strains, locus YOR144C, strain elg1, hits give low values 0.984 | S. cerevisiae deletion strains, locus YOR184W, strain ser1, hits give low values 0.985 | S. cerevisiae deletion strains, locus YOR265W, strain rbl2, hits give low values 1 | S. cerevisiae deletion strains, locus YOR270C, strain vph1, hits give low values 1.04 | S. cerevisiae deletion strains, locus YOR290C, strain snf2, hits give low values 1.06 | S. cerevisiae deletion strains, locus YOR316C, strain cot1, hits give low values 0.994 | S. cerevisiae deletion strains, locus YPL051W, strain arl3, hits give low values 1.01 | S. cerevisiae deletion strains, locus YPL055C, strain LGE1, hits give low values 1.07 | S. cerevisiae deletion strains, locus YPL078C, strain atp4, hits give low values 1.06 | S. cerevisiae deletion strains, locus YPL106C, strain sse1, hits give low values 1.06 | S. cerevisiae deletion strains, locus YPL240C, strain hsp82, hits give low values 1.02 | S. cerevisiae deletion strains, locus YPL241C, strain CIN2, hits give low values 1.01 | S. cerevisiae deletion strains, locus YPR119W, strain clb2, hits give low values 0.989 | S. cerevisiae deletion strains, locus YPR141C, strain kar3, hits give low values 0.99 | S. cerevisiae deletion strains, locus YPR163C, strain tif3, hits give low values 0.986 | S. cerevisiae deletion strains, locus YPR167C, strain met16, hits give low values 0.989 | S. cerevisiae deletion strains, strain wtn01, hits give low values 0.98 | S. cerevisiae strains, strain wild type, hits give low values 1.02
